# This is a sample that favours compounds with a hit; in the whole collection about 2.5% have one here.
# Apoferritin bind – qHTS Assay for Identification of Novel General Anesthetics | Ferritin light chain (Equus caballus), P02791 | apoferritin/1-aminoanthracene competitive binding, fluorescence | Potency, µM (series often up to 77.5 µM), for inactives: at the highest dose activity change, negative = displacement, hits mostly inhibitors | 350,000 compounds, 0.074% hits; also: potency is read from the fitted curve at half-maximal effect; % is scaled to controls: 0 for no effect and ±100 for the full control effect; nearly all actives have a fitted effect of over 20% in size
# Target sequence (P02791 2-175 limits assumed): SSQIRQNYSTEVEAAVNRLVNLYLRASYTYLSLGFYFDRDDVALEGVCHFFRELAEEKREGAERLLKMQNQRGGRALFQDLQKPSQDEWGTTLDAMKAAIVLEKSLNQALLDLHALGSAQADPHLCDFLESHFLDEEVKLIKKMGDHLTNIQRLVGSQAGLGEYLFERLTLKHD
#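 Steps: apoferritin (10 uM) was premixed with half-saturated 1-AMA in PBS, compounds were pin-transferred, plates stood 10 min at room temperature, fluorescence was read at 380/535 nm, and curves were fitted with a Hill equation.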
# aSyn rescue – qHTS of alpha-syn Inhibitors. Yeast expressing alpha-synuclein, growth rescue, BacTiter-Glo, 24 h. Potency, µM (titrated, usually from 46.1 µM), for inactives: top-dose growth rescue (activation), hits mostly activators. 370,000 compounds, 0.14% hits. AID 652106, 2013; also: potency is read from the fitted curve at half-maximal effect; % of control where 0% means no effect; nearly all actives have a fitted effect of over 65% in size
#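 Rescue of yeast growth: cells expressing toxic alpha-synuclein, induced in galactose at OD600 0.02, incubated with compound 24 h at 30 C. ATP luminescence quantified growth; inhibitors of toxicity appear as activators.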
# CCT chaperon mod – High-Throughput Screening for Modulators of Cytosolic Chaperonin Activity. activity change, % (test concentration not listed), hits read low. AID 651819, 2012. purified chaperonin ATPase assay, HTRF ADP detection, 30 min. 360,000 compounds, 0.3% hits; in the data active = activity change below about -30%; also: % is scaled to controls: 0 for no effect and ±100 for the full control effect
#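 ATPase activity: ADP formed was measured by HTRF Transcreener (665/615 nm ratio) after 30 min at 37 deg C with 10 uM ATP. Compounds screened at one 76 uM concentration against 40 or 20 nM TRiC in Tris pH 7.4/KCl/MgCl2/DTT buffer.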
# TDP-43 yeast inh – qHTS of TDP-43 Inhibitors; TDP-43 expressing yeast growth rescue, BacTiter-Glo, 24 h; Potency, µM (titrated, usually from 46.1 µM), inactives show at the top dose growth rescue (activation), usual class: activators; 410,000 compounds, 1.8% hits; AID 652104, 2013; also: potency is read from the fitted curve at half-maximal effect; % of control where 0% means no effect; nearly all actives have a fitted effect of over 50% in size
#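 Cell-based yeast growth screen: TDP-43 expression induced in galactose, inoculum OD600=0.02 after raffinose pregrowth to mid-log. Read-out BacTiter-Glo luminescence at 24 hr, 30 deg C; inhibition of toxicity seen as signal increase.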
# Mito fusion yeast – qHTS Assay for Small Molecule Inhibitors of Mitochondrial Division or Activators of Mitochondrial Fusion; S. cerevisiae fusion-defective mutant growth rescue, CellTiterGlo 48 h; Potency, µM (highest dose often 46.1 µM), for the others: at the top dose growth rescue (activation), hits mostly activators; 320,000 compounds, 0.23% hits; also: potency is read from the fitted curve at half-maximal effect; % of control where 0% means no effect; nearly all actives have a fitted effect of over 45% in size
#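 Temperature-sensitive fusion-defective S. cerevisiae (e.g. fzo1-1, mgm1-5) were grown with compound in YPEG medium (3% ethanol, 3% glycerol) for 48 hours at 37C. Growth rescue was measured as viability by CellTiterGlo luminescence after 10 minutes at ambient.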
# Akt phos inh – HTS Assay for Inhibitors of Akt Phophorylation: Primary Screen; 360,000 compounds, 0.32% hits; activity change, % for hits at 50 µM; Neuro2A IGF-stimulated pAkt S473 HTRF, 20 min; stronger effect = lower value; in the data active = activity change below about -80%; inconclusive = mostly about -51% to -80%; also: % is scaled to controls: 0 for no effect and ±100 for the full control effect
#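 Neuro2A cells (4,500/well, DMEM with 0.5% FBS) were treated with compound at a single 50 µM final concentration, stimulated with 6 nM IGF for 20 min at 37 °C, and lysed. Phospho-Akt Ser473 was read by HTRF as 665/615 ratio ×10^4.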
# An asterisk follows results filed as active; i = inactive; u = inconclusive; x = no result given; [ ] = dose if it differs, or a comment. Unless noted, calls follow the shape of the dose curve; as a rule, active = well fitted curve in the direction sought with a large enough effect; inconclusive = small, poorly fitted or top-dose-only effect, or another doubt; inactive = no such curve, though single readings can be large; an effect the other way counts as inactive or inconclusive.
SMILES,Apoferritin bind,aSyn rescue,CCT chaperon mod,TDP-43 yeast inh,Mito fusion yeast,Akt phos inh
CCOc1ccc(OCC)c(NS(=O)(=O)c2cccc3nsnc23)c1,2%,1%,1,13µM*,u,i
CC1=C(C(=O)OCC2CCCCC2)C(c2ccc(Cl)cc2)CC(=O)N1 (stereo not drawn),-9%,x,x,11%,x,x
c1ccc2c(c1)OCC(c1csc3ncnc(N4CCOCC4)c13)O2 (stereo not drawn),-7%,13%,-3,20%,-9%,i
CC(C)(C)c1ccc(S(=O)(=O)N2CCN(c3nc(-c4ccccc4)nc4ccccc34)CC2)cc1,x,1%,x,x,x,x
Cc1csc(SCc2nnc(-c3ccccc3Br)o2)n1,u,-1%,-7,3%,1%,i
N#C/C(=C\c1ccc(Cl)cc1Cl)c1n[nH]c(Cn2cncn2)n1,-13%,-4%,1,6%,-2%,-90%*
C/C(=N/OC(=O)c1ccccc1Br)c1ccc(C)cc1,u,-18%,0,14µM*,10%,i
O=C(CCNS(=O)(=O)c1cccc2nsnc12)NCCC1=CCCCC1,-9%,4%,0,28%,2%,-111%*
Nc1nc2[nH]cc(CCc3ccc(C(=O)N[C@@H](CCC(=O)O)C(=O)O)cc3)c2c(=O)[nH]1,x,1%,x,x,x,x
COc1ccc(Nc2oc(-c3cccs3)nc2C#N)cc1,198%,9%,-37*,21%,-1%,i
COc1ccccc1C(=O)N1CCN(c2cccc(C(F)(F)F)c2)CC1,-22%,3%,-1,14µM*,-6%,i
Cc1c([N+](=O)[O-])cnc(Sc2ccccc2)c1[N+](=O)[O-],x,-24%,2,22µM*,x,i
Cn1c(=O)n(CCc2ccccc2)c(=O)c2c1nc1n2CCN1c1ccc(Cl)cc1,-10%,x,x,11%,x,x
COc1ccc(OC)c2c1C(=O)c1ccccc1C2=O,50%,-5%,2,25µM*,1%,i
CC(=O)Nc1ccc(N/C=C/C(=O)c2ccccc2)cc1,2%,12%,2,13µM*,-2%,i
Cc1ccc(OCCn2c(CCCO)nc3ccccc32)cc1,-16%,-5%,-2,0%,-5%,-106%*
CN(Cc1cnc2nc(N)nc(N)c2n1)c1ccc(C(=O)NC(CCC(=O)O)C(=O)O)cc1C(F)(F)F (stereo not drawn),x,-2%,-1,0%,x,i
CN(C)c1ccc(CCc2ccnc3ccccc23)cc1,x,15%,x,x,x,x
O=C(O)c1cc(O)c2c(c1)[C@H]([C@H]1c3cc(C(=O)O)cc(O)c3C(=O)c3c(O[C@@H]4OC(CO)C(O)C(O)C4O)cccc31)c1cccc(O[C@@H]3OC(CO)C(O)C(O)C3O)c1C2=O (stereo partly drawn),-1%,x,x,x,x,x
C/C(=N\NC(=O)c1ccc(Cl)c(Cl)c1)c1ccccn1,0%,4µM*,0,7.1µM*,-7%,i
COc1ccccc1N1CCN(CCN(C(=O)c2ccc(I)cc2)c2ccccn2)CC1,x,-1%,x,x,u,x
NC(C(=O)O)C(CC(=O)O)c1ccc(Cl)cc1 (stereo not drawn),6%,x,x,x,x,x
Brc1cccc(-c2nc3ccc(Br)cn3c2Cc2ccccc2)c1,x,-8%,0,28µM*,x,i
N#Cc1nc(-c2cccs2)oc1NCc1ccc2c(c1)OCO2,92%,1%,-1,28µM*,u,i
CCCC(=O)N1c2ccccc2C(N(C(C)=O)c2ccccc2)CC1C (stereo not drawn),-10%,2%,-3,-10%,-4%,i
SMILES,Apoferritin bind,aSyn rescue,CCT chaperon mod,TDP-43 yeast inh,Mito fusion yeast,Akt phos inh
CC(=O)OC[C@@H]1CN(Cc2ccccc2)C[C@H](n2cnc3c(N4CCN(c5ccccc5)CC4)ncnc32)O1,x,0%,-1,18µM*,x,i
Cc1nc2sc(C(N)=O)c(N)c2c(-c2ccc(Br)cc2)c1C(=O)Nc1ccc(Cl)cc1,81%,x,x,22µM*,x,x
O=C1C=C(c2ccc(C(=O)O)cc2)C[C@@H](c2ccc(F)cc2)C1,x,23%,-2,9%,x,i
CN1C(=O)C2(N=c3ccccc3=N2)c2ccccc21,-8%,15%,-2,11µM*,4%,i
COc1ccc(N2C(=O)CC(N3CCC(O)(c4cccc(C(F)(F)F)c4)CC3)C2=O)cc1 (stereo not drawn),u,8%,1,18µM*,-13%,i
Cc1ccc(Cl)cc1-n1ncc2c(N3CCN(Cc4ccccc4)CC3)ncnc21,-2%,x,x,-11%,x,x
COc1ccc2c(c1)CCc1cc(C(=O)O)sc1-2,32%,2%,1,u,4%,i
O=C(O)/C=C/c1ccccc1Oc1ccccc1,-4%,30%,-1,18µM*,9%,i
CCCC(c1nnnn1CCOC)N(Cc1cc2cc(C)c(C)cc2[nH]c1=O)CC1CCCO1 (stereo not drawn),32%,8%,-3,-20%,1%,i
O=S(=O)(Nc1ccc(Cl)cn1)c1ccc(Cl)cc1,-8%,6%,-1,11µM*,5%,i
Cc1ccc(-c2nnc(SCCC(=O)Nc3ccccc3)n2C)cc1,x,3%,x,x,x,x
COc1cc(/C=C/C(=O)c2c(O)ccc3c(C)cc(=O)oc23)ccc1O,u,5µM*,2,u,-13%,i
Cc1ccc(-n2c(C3CC3c3ccc(Cl)cc3)n[nH]c2=S)cc1 (stereo not drawn),-8%,-1%,1,-19%,0%,x
Cc1nn(CC(=O)OCCOc2ccc(Br)cc2)c(C)c1[N+](=O)[O-],u,6%,-3,13µM*,7%,i
CCOC(=O)c1sc(NCCNc2nc(C)c(C(=O)OCC)s2)nc1C,-9%,7%,3,-25%,2%,-112%*
Cc1csc(NC(=O)c2sccc2C)n1,-6%,-36%,0,-30%,-3%,i
O=[N+]([O-])c1ccc(Cn2cc(-c3cccc(C(F)(F)F)c3)nn2)cc1,u,21%,-3,16µM*,14%,i
Cc1ccc2nc(CN3CCN(S(=O)(=O)c4ccc(F)cc4)CC3)oc2c1,-8%,x,x,16µM*,x,x
CC(=O)Nc1cc(-c2cccc(C(=O)NCCN(C)C)c2)cn2c(-c3ccccc3)cnc12,x,-4%,-38*,-5%,x,x
CCCCc1ccc(NC(=O)CC(C)(C)C)cc1,u,2%,-1,20µM*,x,i
COCCN(C(=O)c1ccco1)c1nnc(-c2ccc(F)cc2)s1,-15%,-8%,-3,u,25%,i
CC(C)c1ccc(N(CC(=O)N2CCN(Cc3ccccc3)CC2)S(C)(=O)=O)cc1,-10%,-5%,-95*,-11%,2%,i
COc1ccc(NS(=O)(=O)c2ccc(N)c(C(=O)O)c2)cc1,-10%,-2%,-1,0%,-3%,-115%*
CC(C)Cn1nc(NC(=O)c2cccs2)c2cc3ccccc3nc21,-13%,-7%,-5,18%,7%,i
O=S(=O)(NCCC1=CCCCC1)c1cccc2nsnc12,8.9µM*,5%,0,4%,-16%,i
